About 500 (1.3%) of roughly 39,000 compounds were called active. The sample as a whole holds a higher share of actives than the screen did.

The subject of the assay is S. aureus RN4220. Kind of assay: growth inhibition call (relative growth <= 0.2). To be noted: 50 µM.
For the molecule `COc1cccc(NC(=O)N2C[C@H](O)COC[C@H]3O[C@@H](CC(=O)NCc4ccccc4F)CC[C@@H]32)c1`, the growth inhibition call was “inactive”. Then `CCN(CC)C(=O)c1cccnc1`, with “inactive”.

Consider `O=C(C[C@H]1CC[C@@H]2[C@H](COC[C@@H](O)CN2C(=O)Nc2cccc(Cl)c2)O1)NCc1ccccc1F`, for which the growth inhibition call is “active”. Then `C[C@H](CO)N1C[C@H](C)[C@@H](CN(C)C(=O)Nc2ccc(C(F)(F)F)cc2)OCCCC[C@H](C)Oc2ccc(NS(=O)(=O)c3cn(C)cn3)cc2C1=O`, with “active”; and `COCC(=O)N1CC[C@]2(CC1)CN([C@H](CO)c1c2c2ccc(cc2n1C)OC)C(=O)Cc1ccccc1`, with “inactive”; and `Cc1cccnc1[C@H](c1ccc(F)cc1)N(C)C(=O)C1CCN(CCOc2ccc(Cl)cc2Cl)CC1`, with “active”. Under `COCCOC(=O)N1C(=O)[C@@]2(c3cc(C#Cc4ccc(OC)cc4)ccc31)[C@H](C(=O)N1CCN(c3ncccn3)CC1)[C@H]1C(=O)O[C@H](c3ccccc3)[C@H](c3ccccc3)N1[C@@H]2c1ccc(OCCO)cc1` stands “inactive”; under `C[C@@H]1CN([C@H](C)CO)C(=O)c2cccc(NC(=O)Nc3ccc(C(F)(F)F)cc3)c2O[C@@H]1CN(C)CC1CCCCC1`, “active”; under `COc1ccccc1CNC(=O)C[C@H]1CC[C@H]2[C@@H](COC[C@@H](O)CN2C(=O)Nc2ccc(Cl)cc2)O1`, “inactive”. Under `C[C@@H]1CN([C@H](C)CO)C(=O)c2cc(/C=C/c3ccccc3)cnc2O[C@@H]1CN(C)C(=O)C1CCOCC1` stands “inactive”. For the molecule `C[C@@H]1CN([C@H](C)CO)C(=O)c2cc(NC(=O)Nc3ccc(C(F)(F)F)cc3)ccc2O[C@@H](C)CCCCO[C@@H]1CN(C)S(=O)(=O)c1cn(C)cn1`, the growth inhibition call is “inactive”. In the case of `Nc1ccc(Sc2ccc3ccccc3c2Cl)c(Cl)c1`, the growth inhibition call is “active”.

`CN1C(=O)c2cc(NS(C)(=O)=O)ccc2OC[C@H]2O[C@H](CC(=O)N3CCOCC3)CC[C@H]21`: the growth inhibition call was “inactive”.

As to `C[C@@H]1CCCCO[C@@H](CN(C)C(=O)Nc2ccc3c(c2)OCO3)[C@@H](C)CN([C@@H](C)CO)C(=O)c2cc(NC(=O)Nc3ccc(F)cc3)ccc2O1`, the growth inhibition call is “inactive”. Under `C[C@@H]1CN([C@H](C)CO)C(=O)c2cc(NS(=O)(=O)c3cn(C)cn3)ccc2O[C@@H](C)CCCCO[C@H]1CN(C)C(=O)Nc1ccc(C(F)(F)F)cc1` stands “inactive”; under `Cc1ccc(S(=O)(=O)N(C)C[C@@H]2Oc3ncc(C#CCC(C)C)cc3C(=O)N([C@@H](C)CO)C[C@H]2C)cc1`, “inactive”. For `C[C@H]1CN([C@@H](C)CO)C(=O)c2c(c3ccccc3n2C)-c2ccccc2CO[C@H]1CN(C)Cc1ccc(C(=O)O)cc1`, the growth inhibition call was “inactive”. Under `O=C(N[C@H](c1ccc(Cl)cc1)c1ccsc1)C1CCN(Cc2ccc(Oc3ccccc3)cc2)CC1` stands “inactive”. Then `Cc1cccc2c1OCC[C@@H](N)C2=O`, with “inactive”; and `O=C(O)CN(CC(=O)O)Cc1cc2c(-c3ccccc3C(=O)O)c3cc(CN(CC(=O)O)CC(=O)O)c(=O)cc-3oc2cc1O`, with “inactive”; and `COC1C(O)CC(=O)OC(C)CC=CC=CC(OC2CCC(N(C)C)C(C)O2)C(C)CC(CC=O)C1OC1OC(C)C(OC2CC(C)(O)C(O)C(C)O2)C(N(C)C)C1O` (stereo unspecified), with “active”. Under `CCC1OC(=O)CC(O)C(C)C(OC2OC(C)C(OC3CC(C)(O)C(O)C(C)O3)C(N(C)C)C2O)C(CC=O)CC(C)C(=O)C=CC(C)=CC1COC1OC(C)C(O)C(OC)C1OC.O=C(O)C(O)C(O)C(=O)O` (stereo unspecified) stands “active”; under `CO/N=C(\C(=O)N[C@@H]1C(=O)N2C(C(=O)O)=C(C[n+]3ccn4ncccc43)CS[C@H]12)c1nsc(N)n1`, “inactive”; under `C[C@@H]1CN([C@@H](C)CO)S(=O)(=O)c2ccc(C#CCN(C)C)cc2O[C@H]1CN(C)Cc1cccnc1`, “inactive”.

In the case of `O=C(C[C@H]1CC[C@@H]2[C@H](COC[C@@H](O)CN2C(=O)Nc2cccc(F)c2)O1)NCCCN1CCOCC1`, the growth inhibition call is “inactive”. Then `C[C@@H]1CCCCO[C@H](CN(C)CC2CCCCC2)[C@H](C)CN([C@@H](C)CO)C(=O)c2cc(NC(=O)Nc3ccc(C(F)(F)F)cc3)ccc2O1`, with “inactive”; and `COc1cc(N2CCC(N)CC2)ccc1Nc1ncc(Cl)c(-c2c[nH]c3ccccc23)n1`, with “active”; and `COc1cccc(S(=O)(=O)N2C[C@@H](O)COC[C@@H]3O[C@@H](CC(=O)N4CCN(c5ccccc5)CC4)CC[C@H]32)c1`, with “inactive”. Then `CC(C)NC(=O)N(C)C[C@H]1Oc2c(NS(=O)(=O)c3cn(C)cn3)cccc2C(=O)N([C@H](C)CO)C[C@@H]1C`, with “inactive”; and `C[C@H]1CN([C@@H](C)CO)C(=O)c2cc(NC(=O)Cn3cnnn3)ccc2O[C@H]1CN(C)Cc1ccc(C(=O)Nc2ccccc2N)cc1`, with “inactive”. Then `COc1c(N2CCNC(C)C2)c(F)cc2c(=O)c(C(=O)O)cn(C3CC3)c12` (stereo unspecified), with “active”; and `CCCNC(=O)N1C[C@@H](O)COC[C@H]2O[C@@H](CC(=O)N3CCN(C)CC3)CC[C@@H]21`, with “inactive”; and `CNc1ncnc2c1ncn2[C@@H]1O[C@H](CO)[C@@H](O)[C@H]1O`, with “inactive”. Consider `N[C@@H]1CC[C@@H](CCn2cc(C3(O)CCCC3)nn2)O[C@H]1CO`, for which the growth inhibition call is “inactive”.

Turning to `CC(C)NC(=O)Nc1ccc2c(c1)C(=O)N([C@H](C)CO)C[C@@H](C)[C@H](CN(C)C(=O)C1CCCCC1)OCCCC[C@H](C)O2`, the growth inhibition call is “inactive”. Then `Clc1ccc(COC(Cn2ccnc2)c2ccc(Cl)cc2Cl)cc1.O=[N+]([O-])O` (stereo unspecified), with “inactive”; and `C[C@@H]1CN([C@@H](C)CO)C(=O)c2cccc(NC(=O)C3CCOCC3)c2O[C@H]1CN(C)Cc1ccc(C(=O)O)cc1`, with “inactive”; and `COC(=O)c1ccc2c(c1)no[n+]2[O-]`, with “inactive”.

For `Cc1noc(C[C@@H]2C[C@@H]3CN(S(C)(=O)=O)C[C@@H]3O2)n1`, the growth inhibition call is “inactive”. Under `C[C@H](CO)N1C[C@H](C)[C@@H](CN(C)S(=O)(=O)c2cn(C)cn2)Oc2ccc(NC(=O)NC3CCCCC3)cc2CC1=O` stands “inactive”; under `COc1ccc2c3c([nH]c2c1)[C@@H](CO)N(C[C@]13CCN(CC1)CC1CCCCC1)C(=O)Nc1cccc(c1)F`, “active”. With `NC(C(=O)NC1C(=O)N2C(C(=O)O)=C(Cl)CSC12)c1ccccc1` (stereo unspecified), the growth inhibition call is “active”. Then `CON=C(C(=O)NC1C(=O)N2C(C(=O)O)=C(CSC(=O)c3ccco3)CSC12)c1csc(N)n1.Cl` (stereo unspecified), with “active”; and `CC1C(NC(=O)C(=NOC(C)(C)C(=O)O)c2csc(N)n2)C(=O)N1S(=O)(=O)O` (stereo unspecified), with “inactive”. Then `C[C@@H]1CCCCO[C@@H](CN(C)C(=O)C2CCCCC2)[C@H](C)CN([C@@H](C)CO)C(=O)c2cc(NC(=O)Nc3ccc(C(F)(F)F)cc3)ccc2O1`, with “inactive”. Under `C1CCC(C(C[C@H]2CCCCN2)C2CCCCC2)CC1` stands “active”. On to `C[C@H]1CN([C@@H](C)CO)C(=O)c2cccc(NS(C)(=O)=O)c2O[C@@H]1CN(C)C(=O)Nc1ccc2c(c1)OCO2`, for which the growth inhibition call is “inactive”. Under `C[C@@H]1CN([C@@H](C)CO)C(=O)c2cc(NC(=O)Nc3ccc(F)cc3)ccc2O[C@@H](C)CCCCO[C@@H]1CN(C)C(=O)NC1CCCCC1` stands “inactive”. Then `C[C@@H]1CN([C@@H](C)CO)C(=O)c2ccccc2-c2ccccc2CO[C@@H]1CN(C)Cc1ccccc1C(F)(F)F`, with “inactive”. Turning to `C[C@@H]1CCCCO[C@H](CN(C)C(=O)Nc2ccc(C(F)(F)F)cc2)[C@H](C)CN([C@H](C)CO)C(=O)c2cc(NS(=O)(=O)c3cn(C)cn3)ccc2O1`, the growth inhibition call was “inactive”.

As to `O=S(=O)(Cc1ccccc1)Nn1cnnc1`, the growth inhibition call is “inactive”. Under `C[C@@H]1CN([C@@H](C)CO)C(=O)c2c(c3ccccc3n2C)-c2ccccc2CO[C@H]1CN(C)Cc1ccc(F)cc1` stands “inactive”; under `CN1CCN(CC#N)C(=O)C12CCN([C@H]1CCOC1)CC2`, “inactive”. Then `CC(C)=CCC[C@]1(C)[C@@H](CC=C(C)C)C[C@]2(CC=C(C)C)C(=O)C(CC=C(C)C)=C(O)[C@@]1(C(=O)C(C)C)C2=O`, with “active”. Then `C[C@H](CO)N1C[C@H](C)[C@@H](CN(C)S(=O)(=O)c2cn(C)cn2)Oc2ccc(NC(=O)CCCN(C)C)cc2C1=O`, with “inactive”; and `CC1CCc2cc(F)cc3c(=O)c(C(=O)O)cn1c23` (stereo unspecified), with “active”; and `C[C@@H]1CN([C@H](C)CO)C(=O)c2cccc(NC(=O)NC3CCCCC3)c2O[C@H]1CN(C)C(=O)Nc1cccc2ccccc12`, with “inactive”. Take `NCc1ccccc1CC(=O)NC1C(=O)N2C(C(=O)O)=C(CSc3nnnn3CC(=O)O)CSC12` (stereo unspecified): the growth inhibition call is “active”. Under `C[C@@H]1CN([C@H](C)CO)C(=O)c2cccc(NC(=O)C3CC3)c2O[C@H]1CN(C)S(=O)(=O)c1ccc(F)cc1` stands “inactive”. Under `C[C@H]1CN([C@@H](C)CO)C(=O)c2cc(NC(=O)CCN3CCOCC3)ccc2O[C@H]1CN(C)CC1CCCCC1` stands “inactive”. For the molecule `COc1ccc2c3c([nH]c2c1)[C@H](CO)N(C[C@]13CN(CCc2ccccc2)C1)C(=O)CN1CCOCC1`, the growth inhibition call is “inactive”.

Take `Cc1ccnc(NC(=O)Cn2cnc3c2c(=O)n(C)c(=O)n3C)c1`: the growth inhibition call was “inactive”. Under `Cc1ccc(S(=O)(=O)N(C)C[C@H]2Oc3ccc(NS(=O)(=O)c4ccccc4)cc3C(=O)N([C@@H](C)CO)C[C@@H]2C)cc1` stands “inactive”; under `CC(=O)CC(c1ccccc1)c1c(O)c2ccccc2oc1=O` (stereo unspecified), “inactive”; under `C[C@H](CO)N1C[C@H](C)[C@H](CN(C)C(=O)Nc2ccc(C(F)(F)F)cc2)Oc2c(NC(=O)NC3CCCCC3)cccc2C1=O`, “active”. Regarding `C[C@@H]1CN([C@@H](C)CO)C(=O)c2cc(NS(=O)(=O)c3cccs3)ccc2O[C@H]1CN(C)CC1CC1`, the growth inhibition call was “inactive”. Then `COc1ccc(CN(C)C[C@@H]2OCCCC[C@H](C)Oc3ccc(NC(=O)CCC(F)(F)F)cc3C(=O)N([C@H](C)CO)C[C@H]2C)cc1`, with “inactive”; and `CCCC#Cc1ccc2c(c1)O[C@H](CN(C)Cc1ccc3c(c1)OCO3)[C@H](C)CN([C@@H](C)CO)S2(=O)=O`, with “inactive”; and `COc1ccc(NC(=O)Nc2ccc3c(c2)C(=O)N([C@@H](C)CO)C[C@@H](C)[C@H](CN(C)Cc2ccc(C(=O)O)cc2)OCCCC[C@H](C)O3)cc1`, with “inactive”. For `C[C@@H]1CN([C@@H](C)CO)S(=O)(=O)c2ccc(C#Cc3ccccc3)cc2O[C@H]1CN(C)C(=O)CN(C)C`, the growth inhibition call was “inactive”. Then `O=C([C@H]1[C@H](CO)[C@H]2Cn3c(cccc3=O)[C@@H]1N2CC1CCCC1)N1CCOCC1`, with “inactive”.

The record behind these values is the antibiotic and cytotoxicity screens of Wong et al. (2023).
